Screening results from PubChem.
Many of the other results were omitted from the sample, so hits are more common in it than they were.
LASV entry inh = qHTS for Inhibitors of binding or entry into cells for Lassa Virus. AID 540256, 2011. actives 1.2% (n = 300,000). Potency, µM (titrated, usually from 37.9 µM), for inactives: at the highest dose activity change, negative = inhibition, usual class: inhibitors. Lassa virus pseudotype entry inhibition, cell reporter; calls by dose curve; tested in HEK293 cells; also: potency is read from the fitted curve at half-maximal effect; % is scaled to controls: 0 for no effect and ±100 for the full control effect; nearly all actives have a fitted effect of over 50% in size
AMA1-RON2 inh = qHTS for Inhibitors of AMA1-RON; Towards Development of Antimalarial Drug Lead: Primary Screen; AID 720542, 2013; actives 0.2% (n = 360,000); Potency, µM (top dose mostly 58.2 µM), for inactives: at the top dose activity change, negative = inhibition, actives largely listed as inhibitors; AlphaScreen AMA1-biotinylated RON2 peptide binding; active = well fitted inhibition curve with a large enough effect; inconclusive = small, poorly fitted or top-dose-only effect; inactive = no such curve, though single readings can be large or run the other way;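 also: potency is read from the fitted curve at half-maximal effect; 0% = vehicle wells and -100% = peptide control; nearly all actives have a fitted effect of over 45% in size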
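AMA1 (3D7) with his tag at 25 nM final met compounds first, then biotinylated RON2 peptide at 25 nM; detection used donor plus acceptor beads, 10 µg/mL apiece, read by AlphaScreen after 30 min at room temperature.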
Shiga inhibitor = A qHTS for Small Molecule Inhibitors of Shiga Toxin | Vero cells, Shiga toxin protein synthesis inhibition reporter | actives 9.2% (n = 290,000) | inhibition, % at 38.7 µM | AID 2315, 2010; in the data active = inhibition mostly above about 28%, no sharp cut-off; inactive = mostly below about 43%; also: 0% is about no effect
MARV entry inh = qHTS for inhibitors of binding or entry into cells for Marburg Virus; actives 1.8% (n = 300,000); Potency, µM (doses to about 37.8 µM), for the others: at the highest dose activity change, negative = inhibition, usual class: inhibitors; Marburg virus pseudotyped entry inhibition, cell reporter; calls by dose curve; tested in HEK293 cells; also: potency is read from the fitted curve at half-maximal effect; % is scaled to controls: 0 for no effect and ±100 for the full control effect
CHX counter = Cycloheximide Counterscreen for Small Molecule Inhibitors of Shiga Toxin; actives 12% (n = 300,000); max response, %; cell reporter, cycloheximide protein synthesis inhibition counterscreen; in the data active = max response mostly above about 13%, no sharp cut-off; inactive = mostly below about 14%; also: read at 38.3 µM for the half of the compounds with a filed dose; 0% is about no effect
The depositor's hits bear a star; ? = inconclusive; . = not tested or not shown; ! = not confirmed by another sample; [ ] = dose if it differs, or a comment.

SMILES | LASV entry inh | AMA1-RON2 inh | Shiga inhibitor | MARV entry inh | CHX counter
Cc1ccc(OCCCn2c(=O)sc3ccccc32)cc1 | 5% | 19% | 19 | ? | 24*
CCOC(=O)C1=C(c2ccccc2)NC(SCC(=O)Nc2ccccc2C)=C(C#N)[C@@H]1c1ccco1 | . | . | . | 23µM* | .
CC(=O)Nc1ccc(NC(=O)/C=C/c2ccc3c(c2)OCO3)cc1 | -10% | 14% | 23 | -29%[46.1 µM] | 32*
COc1ccc2nc(NC(=O)c3ccc(F)cc3)sc2c1 | -1%[46.1 µM] | 1% | . | ? | 27*
Cc1c(NC(=O)CCCCCN2C(=O)c3ccccc3C2=O)c(=O)n(-c2ccccc2)n1C | -1% | 4% | 7 | 22% | 1
CCOc1ccc(Nc2c3ccccc3nc3ccccc23)cc1 | . | -17% | 36* | . | 17
O=C(CN1C(=O)c2ccccc2C1=O)Oc1ccc(F)cc1 | . | . | -2 | . | -1
COC(=O)C1=C(C)NC(C)=C(C(=O)OCCN(C)Cc2ccccc2)C1c1cccc([N+](=O)[O-])c1 (stereo not given) | 7.3µM*! | -19% | -16 | 16µM* | -3
Cc1nn(-c2nc3ccccc3[nH]2)c(N)c1-c1ccccc1 | ? | 73% | 67* | ? | 42*
C=C(C)c1cccc(C(C)(C)NC(=O)N2CCN(C(=O)OCC)CC2)c1 | . | 8% | . | . | .
NCCCCCc1nnc(SCC(=O)c2ccc(Cl)cc2)o1 | 9% | -6% | 3 | -22% | -1
COc1cc(/C=N/NC(=O)c2csc3c2CCCC3)ccc1OCCN1CCOCC1 | . | -4% | 26 | . | 26*
CC(=O)c1cc(C#N)c(SCC(=O)O)nc1C | 0% | 0% | -7 | ? | -5
CCOc1ccc(N2CC(c3nc4ccccc4n3CCCOc3ccccc3)CC2=O)cc1 (stereo not given) | ? | . | . | -46%[46.1 µM] | .
CCc1cc(C(c2cccc(OC)c2)N2CCOCC2)c(NC(=O)c2ccccc2)s1 (stereo not given) | -29% | -2% | 61 | 17% | 38*
Cc1cc(Cl)ccc1NC(=O)CCS(=O)(=O)c1ccc2c(c1)CC(C)N2C(=O)C1CC1 (stereo not given) | -1%[46.1 µM] | . | . | . | .
Cc1cccc(Oc2nc(-c3ccccn3)nc3ccccc23)c1 | -18% | 45% | 63* | ? | 34*
O=C1CCC(C(=O)N2CCSCC2)CN1CCc1ccccc1 (stereo not given) | . | 1% | 23 | . | 2
Cc1ccc2oc(C(=O)N(Cc3ccncc3)CC3CCCO3)c(C)c2c1 (stereo not given) | 4% | -3% | 54* | -18% | 35*
COc1ccc(Cc2nc3ccc(C(=O)NCC(C)(C)OC)cc3o2)cc1 | . | -2% | 96* | . | 34*
Cc1noc(C)c1C(=O)Nc1ccc2ccccc2c1 | ? | -1% | 34 | 5%[46.1 µM] | 21*
COc1cc(OC)c(C(=O)Nc2ccc3ccccc3c2)cc1OC | -2% | -21% | 107* | -4% | 43*
COc1ccc(N(C)S(=O)(=O)c2cccc(C(=O)Nc3ccc4c(c3)OCCO4)c2)cc1 | ? | 7% | 19 | 10µM* | 10
S=C(Nc1ccccc1)Nc1ccc(Cl)cc1Cl | ? | 15% | 139* | -22% | 29*
O=C(/C=C/c1ccc(Br)o1)Nc1nccs1 | 2% | 5% | 95* | ? | 39*
SMILES | LASV entry inh | AMA1-RON2 inh | Shiga inhibitor | MARV entry inh | CHX counter
O=C1NCC(COc2ccc(Cl)cc2)O1 (stereo not given) | 0%[46.1 µM] | 7% | -10 | 0%[46.1 µM] | 3
O=C(Nc1ccccc1C(=O)NCCCN1CCOCC1)c1ccc(Cl)cc1 | 2% | -4% | 22 | 6% | -1
Cc1ccc(OCc2nn3c(-c4n[nH]c5c4CCC5)nnc3s2)cc1 | . | . | -1 | . | 1
O=C(NCc1ccccc1)c1cccc(S(=O)(=O)N2CCCCC2)c1 | ? | -8% | -5 | -19%[46.1 µM] | -2
CSc1ccc(-c2nc3cccc(C)n3c2Nc2ccc3c(c2)OCO3)cc1 | ? | . | . | -1%[46.1 µM] | .
Cc1c(Cl)cccc1NC(=O)Cn1nnc(-c2nc(-c3ccccc3)no2)c1N | 15%[46.1 µM] | . | . | . | .
Cc1ccc(N2CCN(/N=C/c3cccnc3)CC2)cc1 | -5%[46.1 µM] | 11% | 7 | 9%[46.1 µM] | 8
O=C(c1ccc(Cl)cc1)N1CCC(c2nc(-c3cccs3)no2)CC1 | -36%[14.3 µM] | -2% | 2 | -30% | -2
CCC(C)NC(=S)Nc1ccc(F)cc1 (stereo not given) | . | 13% | 26 | . | 1
COc1ccc(CCC(=O)Nc2ccc(C)c(S(=O)(=O)N(C)C)c2)cc1OC | -1% | -4%[11.6 µM] | -6 | 11µM* | -2
COc1ccc(O)c(/C=N/Nc2nc(Nc3ccccc3)nc(-n3nc(C)cc3C)n2)c1 | 13µM* | -17% | 40 | ? | -3
C/C(CC(=O)Nc1cc(C)ccn1)=N\NC(=O)COc1cccc(C)c1 | . | . | -12 | . | 31*
O=C(CSc1nnc(COc2ccc(Cl)cc2)o1)N1CCCC1 | ? | 25% | -6 | ? | -2
N[C@@H](Cc1ccccc1)C(=O)N1CCC(C(=O)N[C@@H](CCC(=O)O)C(=O)O)CC1 | . | 37% | -1 | . | -4
CCCCOC(=O)c1c(N)n(-c2ccc(OC)cc2OC)c2nc3ccccc3nc12 | 15%[46.1 µM] | . | . | 6%[46.1 µM] | .
C/C(CC(=O)Nc1ccc2c(c1)OCCO2)=N\NC(=O)Cc1ccccc1 | 15%[46.1 µM] | 43% | 9 | 9%[46.1 µM] | 2
CCc1nc(SCc2ccccc2)n[nH]1 | ? | 9% | 58* | -2% | 25*
Cc1cc(C(=O)COc2cccnc2[N+](=O)[O-])c(C)n1Cc1ccco1 | -32% | -6% | 10 | ? | 14
Cc1ccccc1NC(=O)CSc1ccncc1 | 0% | 6% | 26 | ? | 14*
Cc1nc2cc(NC(=O)N3c4ccccc4CC3C)ccc2o1 (stereo not given) | -8% | 0% | 73* | 1% | 42*
COc1ccccc1CNc1ccc(N2CCCCC2)cc1 | ? | ? | 45 | 5.2µM* | 24
COc1ccc(CCCc2nnc(SCC(=O)Nc3nccs3)n2C)cc1C | 21µM* | -10% | 2 | 4% | -3
CC1=NC(=O)C(N=Nc2ccccc2)N1c1ccccc1 (stereo not given) | ? | ? | 52* | -20% | 29*
OC(C#Cc1ccccn1)c1cccs1 (stereo not given) | -26% | -8% | 48* | ? | 51*
COc1ccc(-n2ncc(Cl)c(Cl)c2=O)cc1 | ? | -2% | 32 | ? | 1
SMILES | LASV entry inh | AMA1-RON2 inh | Shiga inhibitor | MARV entry inh | CHX counter
Cc1ccc(S(=O)(=O)N2CCN(Cc3cc(Br)ccc3O)CC2)cc1 | -29%[46.1 µM] | . | . | . | .
COc1ccc(C(=O)NCCc2ccccc2)cc1OC | . | -6% | 44* | . | 28*
CCC(=O)N(c1nnc(SCC(=O)Nc2ccccc2Cl)s1)C1CC1 | . | -5% | . | . | .
O=C(CSCc1c(F)cccc1Cl)NCc1ccco1 | ? | -8% | 24 | 0% | 26*
COc1ccc2occ(C(=O)c3ccc(N)cc3)c2c1 | . | -6% | 71* | . | 39*
Cc1cc(Oc2nnnn2-c2ccccc2)ccc1Cl | ? | 35% | 42 | ? | 30*
CN1c2ccccc2[C@@]2(O)C(=O)[C@@]1(C)[C@@H]1CCC=C[C@H]12 | ? | . | . | 10%[14.2 µM] | .
